NCF1 inh = blocks human p47phox regulatory protein of NADPH oxidases; P14598; p47phox/p22phox peptide binding, fluorescence polarization, 2 h; inhibition, % at 24.7 µM; hit rate 0.53% among 220,000; AID 1274;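 note: 0% = p47phox with labelled peptide and 100% = labelled peptide alone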
14-3-3 Bad PPI = disrupts binding of bovine 14-3-3 zeta to phospho-Bad peptide. TR-FRET 14-3-3zeta/Dy647-pBad peptide displacement, 1 h. inhibition, % at 21.7 µM. hit rate 0.71% among 220,000. P63103;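 active = inhibition above about 70%, limit read from the data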;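 note: 0% = full 14-3-3 plus peptide FRET controls and 100% = background without 14-3-3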
Target sequence (P63103 whole entry, looked up): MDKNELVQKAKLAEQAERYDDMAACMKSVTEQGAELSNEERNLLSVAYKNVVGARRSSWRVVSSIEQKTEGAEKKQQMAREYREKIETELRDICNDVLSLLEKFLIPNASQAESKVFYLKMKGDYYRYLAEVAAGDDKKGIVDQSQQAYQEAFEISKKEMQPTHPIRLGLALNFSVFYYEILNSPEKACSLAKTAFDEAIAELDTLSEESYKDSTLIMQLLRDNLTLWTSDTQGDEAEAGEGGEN
Mcl1-Bid inh = disrupts binding of human Mcl-1 to Bid peptide; AID 1021; Q07820; inhibition, % at 21.7 µM; TR-FRET Mcl-1/Bid-Dy647 peptide binding, 1536-well; hit rate 0.97% among 220,000;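 active = compounds that cut the binding signal by more than half at the single screening dose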;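 note: His-tagged Mcl-1 with europium anti-His antibody binding Bid BH3 peptide; 0% = Mcl-1 plus peptide wells and 100% = peptide-only wells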
Target sequence (Q07820 whole entry, looked up): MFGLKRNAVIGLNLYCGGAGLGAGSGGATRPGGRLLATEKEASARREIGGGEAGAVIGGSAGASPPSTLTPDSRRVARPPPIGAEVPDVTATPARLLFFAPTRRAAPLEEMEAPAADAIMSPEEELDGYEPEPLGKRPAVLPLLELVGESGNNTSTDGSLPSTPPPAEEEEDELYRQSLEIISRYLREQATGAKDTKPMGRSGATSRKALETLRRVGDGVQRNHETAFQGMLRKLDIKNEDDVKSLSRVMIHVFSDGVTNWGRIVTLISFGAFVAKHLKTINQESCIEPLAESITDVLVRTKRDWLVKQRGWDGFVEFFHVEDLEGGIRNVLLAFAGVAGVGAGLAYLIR
Bim-Mcl-1 = inhibitors of Bim-Mcl-1 interaction, human; AID 1009; hit rate 0.1% among 190,000; Bead-based flow cytometry, Bim peptide-Mcl-1 binding; inhibition, % at 10 µM; Q07820; in the data active = inhibition above about 40%;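 note: 0% = no compound tracer wells and 100% = peptide blocker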
eIF4E 4G PPI = blocks eIF4E binding to eIF4G. AID 782. TR-FRET eIF4E-eIF4GI(517-606) binding, 2 h. inhibition, % at 21.7 µM. hit rate 0.37% among 220,000. P63073+Q04637;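 note: 0% = full FRET control wells and 100% = background wells lacking eIF4GI fragment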
Mcl1 Noxa PPI = disrupts binding of human Mcl-1 to Noxa peptide; Q07820; TR-FRET Mcl-1/Noxa peptide binding, 2 h; inhibition, % at 21.7 µM; hit rate 1.5% among 220,000; AID 1022;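 active = compounds that cut the protein-peptide binding signal by more than 50% relative to plate controls in a single-dose test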;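 note: His-tagged Mcl-1 with rhodamine Noxa BH3 peptide and terbium anti-His antibody; 0% = Mcl-1 plus Noxa peptide wells and 100% = peptide-only wells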
Starred values were filed as active, the others as inactive; / = no result shown; + = active, no number; [ ] = dose if it differs, or a comment. Compounds with a hit are over-represented: about 3.3% of the library has one in this group of screens.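 Rule for the calls, unless noted: active = inhibition above about 30% (limit read from the data); inactive = the rest.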

SMILES	NCF1 inh	14-3-3 Bad PPI	Mcl1-Bid inh	Bim-Mcl-1	eIF4E 4G PPI	Mcl1 Noxa PPI
CCc1nnc2n1N=C(c1cccc([N+](=O)[O-])c1)CS2	-5	6	13	/	6	16
CC(C)(C)NC(=O)C(c1ccc(O)cc1)N(C(=O)Cn1nnc(-c2ccc(F)cc2)n1)c1ccccc1F (centres undefined)	1	4	-33	4	5	-5
COc1ccccc1N1CCN(CCCCOc2cccc3ccccc23)CC1	-3	29	12	1	-1	18
O=C(Nc1nccs1)c1ccc2c(=O)n3c(nc2c1)CCCCC3	-14	-6	1	-12	5	0
COc1cccc2c(=O)c3cccc(N)c3[nH]c12	14	2	-29	1	1	74*
Nc1ccc2c(c1)OC1(CCCCC1)O2	45*	100*	-59	-3	5	5
CCC(C)[C@@H](NC(=O)OC(C)(C)C)c1nnc(S(=O)(=O)Cc2cccc(C)c2)o1 (some centres undefined)	60*	5	-35	-1	4	1
CCOc1ccccc1NC(=O)C1=C(C)NC(=S)NC1c1cccs1 (centres undefined)	-10	8	-101	0	-4	13
CCOc1ccc(-n2nc3c(=O)[nH]nc(C)c3c2C)cc1	57*	4	-7	-3	12	8
COc1ccc(CN2CCSCC2)cc1O	5	76*	-7	-1	-9	18
O=C1[C@H]2[C@@H](C(=O)N1c1cc(Cl)cc(Cl)c1)[C@]1(C(=O)Nc3ccccc31)N1CCC[C@@H]21	-9	11	-10	-3	-4	21
COc1ccc(CSc2nc(C)cc(C)c2S(C)(=O)=O)cc1	6	1	5	0	3	-3
CCC(C)(C)NC(=O)CN(C(=O)c1csnn1)c1ccccc1-c1ccccc1	/	-2	-7	7	1	-2
O=C(O)Cc1sc(N/N=C\c2ccccc2)nc1-c1ccccc1	-6	-11	-35	-3	-3	62*
O=C(CCC1CCCCC1)NCc1ccc(F)cc1	-6	2	-2	-2	9	10
CC1(C)CC(=O)C(C(C#Cc2ccccc2)C2=C(O)CC(C)(C)CC2=O)=C(O)C1	-19	36	8	-5	18	57*
CC1CC(C)CN(c2ccc(C(=O)NCc3ccc4c(c3)OCO4)cc2[N+](=O)[O-])C1 (centres undefined)	-6	-1	-40	-5	5	-5
Cc1nn(-c2ccccc2)c2sc(-c3n[nH]c(=S)o3)cc12	-52	3	-16	5	12	67*
O=C1C2C3C=CC(CO)(O3)C2C(=O)N1c1ccccc1-c1ccccc1 (centres undefined)	1	8	5	-14	3	53*
Cc1ccc(-c2cc(-c3ccco3)c(C#N)c(=O)[nH]2)cc1	-31	26	-32	/	14	68*
COc1ccc(C(=O)NCc2ccc(-n3cccc3)cc2)cc1OC	-6	10	-28	2	1	15
Cc1c(C(=O)Nc2ccc(F)cc2)cn2c(nc3ccccc32)c1C#N	-14	12	-52	/	2	-6
Cc1ccc(NC(=S)NC(NC(=O)c2ccccc2C)C(Cl)(Cl)Cl)c(C)c1 (centres undefined)	1	-6	-11	-1	-8	3
O=C(O)Cn1cc(/C=c2/sc3nc4ccccc4n3c2=O)c2ccccc21	-59	-14	-29	0	-4	64*
COC(=O)c1ccc(COC(=O)CCS(=O)(=O)c2ccc(C)cc2)cc1	-6	-2	-19	0	4	-5
SMILES	NCF1 inh	14-3-3 Bad PPI	Mcl1-Bid inh	Bim-Mcl-1	eIF4E 4G PPI	Mcl1 Noxa PPI
O=C(Nc1ccc2oc(-c3cccnc3)nc2c1)c1ccc(Br)o1	-50	67	52*	0	-47	23
CN(C)c1ccc(NC(=O)c2sc(SCC(=O)Nc3ccc(Br)cc3)nc2N)cc1	0	3	21	1	2	34
O=C(Cc1ccccc1)Oc1coc(CSc2ncccn2)cc1=O	8	-1	-21	-1	3	-8
Cc1cc(O)c(C(C)C)cc1N=Nc1ccccc1C(=O)O	-94	0	-75	/	2	19
Clc1ccc(-c2nnc3sc(-c4ccc(Br)o4)nn23)c(Cl)c1	-25	5	-24	-3	-20	2
Cn1cnnc1SCc1ccc(C(=O)O)cc1	-5	-16	9	2	-2	25
O=C(C1=C(O)C(=O)N(c2ncccn2)C1c1cccc(Cl)c1)c1ccco1 (centres undefined)	-14	54	43	0	2	63*
O=C(CCS(=O)(=O)c1cccc2nsnc12)NCc1ccccc1Cl	-10	9	-2	-3	33*	3
CCOc1cc(S(=O)(=O)Nc2ccc(CC)cc2)ccc1Cl	-6	5	-22	2	14	-4
N#Cc1sc2nc(-c3ccccc3)cc(-c3ccco3)c2c1N	-10	-1	74*	0	-9	102*
COc1ccc(-c2cc(C(F)(F)F)n3nc(C(=O)O)nc3n2)cc1	65*	24	19	3	-4	19
Cc1cccc(-c2nnc3n2N=C(c2ccccc2Br)CS3)c1	-2	-9	-14	1	-1	5
COc1cccc(-n2c(=O)n(Cc3ccccc3)c(=O)c3[nH]cnc32)c1	0	4	6	/	1	7
CCCCCCCCCCCCCCCC(O)C(N)CO (centres undefined)	84*	12	66*	0	-21	26
O=C(OCc1nnc(-c2ccccc2)o1)c1ccc(Cl)cc1	-13	-7	-18	0	-2	-9
c1csc(CN2CCOCC2)c1	-1	83*	21	2	2	18
CC1CCC2(CC1)NC(=O)N(CC(=O)Nc1sc3c(c1C(N)=O)CCC3)C2=O (centres undefined)	-28	24	-84	3	27	64*
N#CCc1ccc(NS(=O)(=O)c2ccc(C3CCCCC3)cc2)cc1	-10	-2	2	1	17	3
Cc1ccc(C)c(NC(=O)Cc2csc(-c3ccccc3)n2)c1	-19	0	-11	2	3	14
Cc1ccc(Nc2nc(Oc3ccc(=O)[nH]n3)nc(N(C)C)n2)cc1	-6	25	-1	-5	74*	13
COc1nc(OC)nc(N2CCC(C(=O)NCc3cccs3)CC2)n1	-6	84*	-40	-1	4	-8
CCC1SC(CC)C(=O)N(CC(=O)Nc2ccc3c(c2)OCO3)C1=O (centres undefined)	0	2	-30	-1	-3	8

Screening results (PubChem)
